Molecules are shown by their SMILES. This is part of a sample that, as a whole, favours compounds with a hit. Of some 83,000 tested, about 20% had one in any assay.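 Negative percent growth values reflect cell death: -40 means 40% of the cells present at the start died, and -100 means all died.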 A number with no mark means an inactive call. The source made the active and inactive calls. The calls were made as follows: active = growth percent below 10; inactive = the rest.

The assay relates to MDA-MB-468 breast. In words: NCI-60 one-dose screen, 48 h (100 = growth as untreated, 0 = no growth, -100 = all killed). To be noted: 10 µM unless noted.
Turning to `CCOc1ccc(-c2nc3ccc(-c4nc5ccc(N6CCN(C)CC6)cc5[nH]4)cc3[nH]2)cc1`, the growth was -85.2% (active). Regarding `O[N+]1=CC=CCC1=S.On1ccccc1=S.[Zn]`, the growth was -75.8% (active). On to `NS(=O)(=O)c1ccc(NCC(=O)Nc2ccc(-c3nc4ccccc4s3)cc2)cc1`, for which the growth is 4.26% (active). In the case of `CN(Cc1ccccc1)Cc1ccc([N+](=O)[O-])cc1I`, the growth was 93.3%.

(Values after PubChem BioAssay (NCI).)
